Source: PubChem BioAssay
In the library only some 13% were active in any assay of this set; here they are far more common.
HCMV inh = blocks human cytomegalovirus replication | HFF cells, HCMV-luciferase reporter, 72 h; hits give low values | activity change, negative = inhibition, % at 57.5 µM | 410,000 compounds, 4.5% hits; in the data active = activity change below about -60%; inconclusive = no clear call, values can overlap the other calls; inactive = above about -39%
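Steps: HFFs plated, 16 h 37C; compounds added; HCMV-luciferase added to MOI 1 PFU/cell; 72 h 37C; OneGlo reagent, 5 min room temperature; luminescence read, normalized to controls.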
Pf growth 48h = P. falciparum growth inhibition at 48 hours (one generation); P. falciparum luciferase growth in erythrocytes, 48 h; Potency, µM (highest dose often 28.7 µM), for the others: top-dose activity change, negative = inhibition, hits mostly inhibitors; 310,000 compounds, 5.9% hits; also: potency is read from the fitted curve at half-maximal effect
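Read-out is firefly luciferase luminescence from an integrated reporter in P. falciparum, so falling signal marks reduced parasite growth. Infected erythrocytes were at 2% hematocrit and 0.1% parasitemia (final) in Albumax-supplemented RPMI 1640.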
HCV inhibitor = inhibitors of hepatitis C virus infection | Potency, µM (titrated, usually from 41.8 µM), for inactives: top-dose activity change, negative = inhibition, actives largely listed as inhibitors | 340,000 compounds, 3.4% hits | Huh7.5.1 HCVcc-Cre infection, luciferase reporter, 44 h; also: potency is read from the fitted curve at half-maximal effect
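Whole-lifecycle infectious HCVcc-Cre system; cells 1,000/well, compound then virus (~0.5 moi) added 4 h after plating, 44 h culture. Luciferase read 15 sec following 15 min substrate incubation, room temp.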
Pf growth 96h = inhibits malaria parasite growth, 96 h | P. falciparum luciferase reporter growth, 96 h | Potency, µM (titrated, usually from 28.7 µM), for inactives: at the highest dose activity change, negative = inhibition, most hits filed as inhibitors | 320,000 compounds, 6.9% hits; also: potency is read from the fitted curve at half-maximal effect
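Compounds incubated with erythrocytes infected by luciferase-expressing P. falciparum (2% hematocrit, 0.05% parasitemia final) for 96 hours, 37 C in 5% CO2. Growth inhibition scored as decreased luciferase luminescence.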
* marks the source's active call; other numbers are inactive results; ? = inconclusive; . = no result shown; ! = repeats disagree. Unless noted, calls follow the shape of the dose curve; as a rule, active = well fitted inhibition curve with a large enough effect; inconclusive = small, poorly fitted or top-dose-only effect, or another doubt; inactive = no such curve, though single readings can be large or run the other way. % is scaled to controls: 0 for no effect and ±100 for the full control effect.

SMILES	HCMV inh	Pf growth 48h	HCV inhibitor	Pf growth 96h
O=C1CSC2(C(=O)N(Cc3ccccc3F)c3ccccc32)N1c1cccc(C(F)(F)F)c1 (centres undefined)	-26.7	.	.	.
CS(=O)(=O)Nc1ccc(C2=NN(C(=O)C3CCCCC3)C(c3cccs3)C2)cc1 (centres undefined)	-62.2*	?	4.8%	?
O=C(Cc1ccccc1)N/N=C/c1ccccc1OCc1ccc(Cl)cc1	6.1	-16.1%	?	8.5%
S=c1[nH]nc(C2CCCCC2)n1/N=C/c1ccncc1	-88.2*	27.0%	8.2%	-4.2%
O=C(Nc1ccc(Cl)cn1)C1COc2ccccc2O1 (centres undefined)	-3.0	?	6.7%	1.5%
CCc1ccccc1Nc1nc(N)nc(COC(=O)c2cccn2C)n1	-64.7*	-9.9%	?	11.7%
O=[N+]([O-])c1cccc(-c2cn3nc(-c4ccccc4)c(-c4ccccc4)nc3n2)c1	0.2	9.28µM*	-4.2%	?
O[C@H]1C[C@H](c2ccccc2)N(CC2CCCCC2)C[C@@H]1n1cc(-c2ccc(F)cc2)nn1	-100.8*	.	.	.
CCc1cccc(CC)c1NC(=O)c1c(C)oc2ccc(O)c(CN3CCN(C)CC3)c12	5.6	.	.	.
CCCC(=O)N1CCN(c2ccc(NC(=O)c3ccco3)cc2)CC1	11.8	35.9%	3.16µM*	.
COc1ccc(S(=O)(=O)N(CC(=O)NCc2ccccc2)c2ccc(C)cc2)cc1OC	-105.0*	.	.	.
Cc1ccc(CNC(=O)c2nc(S(=O)(=O)Cc3ccc(C)cc3)ncc2Cl)cc1	19.3	.	.	.
COc1ccc(-n2nc3ccc(NC(=O)c4c(OC)cccc4OC)cc3n2)cc1	52.2	.	.	.
CC[C@]12c3[nH]c4ccc(OC)cc4c3CCN1C(=O)C(CC(=O)NC/C=C(\C)CCC=C(C)C)C[C@@H]2C(=O)N1CCN(C(=O)C2CC2)CC1 (some centres undefined)	0.3	.	?	.
Cc1ccccc1CNC(=O)c1ccc(CSCc2ccccc2)cc1	-16.9	?	-6.0%	6.57µM*
O=C(c1cc(-c2ccccc2Cl)nc2ccccc12)N1CCN(c2ccccn2)CC1	.	.	-2.5%	.
Cc1c(Cl)cccc1NC(=O)C(C)N(c1ccccc1)S(C)(=O)=O (centres undefined)	9.8	.	.	.
Cc1ccc(Cn2c(CCNC(=O)c3cccc(C)c3)nc3ccccc32)cc1	-4.6	.	.	.
COc1ccc(C(=O)O)cc1Nc1nc2ccc(C)cc2n2cnnc12	-2.2	.	.	.
C/C(=C\c1ccccc1)CN1CCN(Cc2ccc(C)o2)C(CCO)C1 (centres undefined)	?	?	2.5%	2.08µM*
CCc1c(-c2ccccc2)nc2ccccc2c1C(=O)NCCc1ccccc1	-17.3	.	.	.
COCCn1c(=NC(=O)c2cc(-c3cccs3)nc3ccccc23)sc2cc(S(N)(=O)=O)ccc21	41.7	2.2%	10µM*	-15.8%
CCCCCCCCn1c2c(c(=N)c3ccccc31)CCC2	-97.0*	12.4%	2.82µM*	-45.3%
COc1ccc(-c2csc3ncnc(NCCO)c23)cc1	-86.6*	-16.7%	?	0.0%
CCCCCCCCCCCCCCCCCC(=O)OCC(O)CO (centres undefined)	.	-12.7%	.	-1.0%
SMILES	HCMV inh	Pf growth 48h	HCV inhibitor	Pf growth 96h
C#CCN(C[C@@H]1[C@@H](OC(=O)NC2CC2)[C@@H](OC(=O)NC2CC2)CN(C(=O)OC(C)C)N1C(=O)OC(C)C)S(=O)(=O)c1ccc(C)cc1	1.6	.	.	.
COc1ccccc1CNC(=O)CN1C(=O)CSc2ccc(S(=O)(=O)N3CCCC3)cc21	-0.5	13.1µM*	-13.1%	?
Cc1nc2c(c(=O)c3ccccc3n2C)c(=O)n1C1CCCC1	56.9	.	.	.
CCOC(=O)c1cccc(NC(=O)CC2C(=O)N(c3ccc(C)cc3)C(=O)N2Cc2cccc(OC)c2)c1 (centres undefined)	-5.8	.	.	.
CCCCN1CN(S(=O)(=O)c2ccc(OC)cc2)c2nc3ccccc3nc21	-36.1	?	0.3%	?
O=C(NCc1ccc2c(c1)OCO2)Nc1cccc(Cl)c1	34.7	22.0%	-24.3%	2.4%
O=C(Nc1ccc(-n2cccc2)cc1)C1=COC2=NC(=O)N(Cc3ccccc3)CCN12	-87.1*	.	.	.
COc1ccc(-c2cc(-c3ccc(OC)cc3)c(C#N)c(SC)n2)cc1	-27.8	64.9%	-5.5%	-12.8%
CCOc1ccc(CCNC(=O)COC(=O)/C=C/c2ccc(C)o2)cc1OCC	3.8	13.1µM*	-26.2%	5.22µM*
CCc1cccc(N2C(=O)N(Cc3c(F)cccc3Cl)c3ccccc3S2(=O)=O)c1	6.9	.	.	.
Cc1cccc(CS(=O)(=O)c2ncc(Cl)c(C(=O)NCc3ccc4c(c3)OCO4)n2)c1	-77.8*	6.8%	1.2%	15.1%
